From PubChem BioAssay (Tox21)
Inconclusive results are not listed. Where a call stands in place of a potency, no number is given. The source made the active and inactive calls. Calls follow the shape of the dose curve; as a rule, active = well fitted activation curve with a large enough effect in the signal ratio in the repeat runs (not every such curve was filed as active); inconclusive = weak or mixed curves, or effect the other way; inactive = no such curve, though single readings can be large or run the other way; the % refers to the signal ratio.
Potency is read from the fitted curve at half-maximal effect.

Assay: qHTS assay for small molecule agonists of the antioxidant response element (ARE) signaling pathway (AID 743202)
Settings: HepG2 ARE-bla reporter, beta-lactamase FRET, 16 h; series mostly up to 73.3 µM
Source text: U.S. Tox21 Program National Center for Advancing Translational Sciences [NCATS] NIH Chemical Genomics Center [NCGC] U.S. Environmental Protection Agency [EPA] National Institutes of Environmental Health Sciences [NIEHS] National Toxicology Program [NTP] U.S. Food and Drug Administration [FDA] Tox21 Assay Overview: Oxidative stress has been implicated in the pathogenesis of a variety of diseases ranging from cancer to neurodegeneration. The antioxidant response element (ARE) signaling pathway plays an important role in the amelioration of oxidative stress. The CellSensor ARE-bla HepG2 cell line (Invitrogen) can be used for analyzing the Nrf2/antioxidant response signaling pathway. Nrf2 (NF-E2-related factor 2) and Nrf1 are transcription factors that bind to AREs and activate these genes. The CellSensor ARE-bla Hep G2 cell line contains a beta-lactamase reporter gene under control of the Antioxidant Response Element (ARE) stably integrated into HepG2 cells. The activation of the report gene under culture conditions can be detected by fluorescence intensity. This cell line has been used to screen the Tox21 10K compound library to identify agonists that induce oxidative stress.
Tox21 Assay Protocol Summary: The ARE-bla cells were dispensed at 2,000 cells/5 ul/well in 1536-well black wall/clear bottom plates using a Multidrop dispenser. After the assay plates were incubated at a 37 C/5% CO2 incubator for 5 hours, 23 nL of compounds dissolved in DMSO, positive controls or DMSO only was transferred to the assay plate by a pin tool. The plates were incubated at 37 C for 16 hours. After 1 uL of LiveBLAzer B/G FRET substrate was added using a Flying Reagent Dispenser, the plates were incubated at room temperature for 2 hours, and fluorescence intensity was measured by an Envision plate reader.
With `CCCCN` the Potency was “inactive”. For `O=C1c2ccccc2C(=O)C1c1ccccc1`, the Potency was “inactive”. With `O=S(=O)(O)c1ccc2cc(O)c(S(=O)(=O)O)cc2c1` the Potency was “inactive”. For `C=COCCOCCOCCOC=C`, the Potency was “inactive”. With `CC(S)C(=O)NCC(=O)O` (stereo not given) the Potency was “inactive”. For `Cc1ccccc1OCC(O)CO` (stereo not given), the Potency was “inactive”. With `Cc1cccc(C)c1OCC(C)N` (stereo not given) the Potency was “inactive”. For `Nc1nnc(-c2cccc(Cl)c2Cl)c(N)n1`, the Potency was “inactive”. In the case of `Cc1ccc2ccc(Cl)cc2n1`, the Potency is reported as “inactive”. For `CN(C)C(=O)CNC(=O)Cc1ccccc1`, the Potency was “inactive”. In the case of `C[Si](C)(C)C`, the Potency is reported as “inactive”. With `Cc1ccsc1/C=C/C1=NCCCN1C` the Potency was “inactive”. In the case of `CCOCCOCCOCC`, the Potency is reported as “inactive”. With `CC(C)C(=O)OCCc1ccccc1` the Potency was “inactive”. With `CC1(C)S[C@@H]2[C@H](N=CN3CCCCCC3)C(=O)N2[C@H]1C(=O)O` the Potency was “inactive”. With `O=C(NCCc1c[nH]c2ccccc12)c1cccnc1` the Potency was “inactive”. With `C=C1CC/C=C(\C)CC[C@@H]2[C@@H]1CC2(C)C` the Potency was “inactive”. For `CCCOC(OCCC)OCCC`, the Potency was “inactive”. For `CN(C)CCOCCO`, the Potency was “inactive”. For `CCCCCCOC(=O)CC`, the Potency was “inactive”. For `C=C(C)C(=O)OCC(C)(C)COC(=O)C(=C)C`, the Potency was “inactive”. In the case of `Cc1cccc2nccnc12`, the Potency is reported as “inactive”. With `O=C(OCC(COC(=O)c1cccnc1)(COC(=O)c1cccnc1)COC(=O)c1cccnc1)c1cccnc1` the Potency was “inactive”. In the case of `CCCOC(=O)C(C)O` (stereo not given), the Potency is reported as “inactive”. For `O=C(O)c1ccc(Cl)cc1Cl`, the Potency was “inactive”. For `CCCCCCCCOS(=O)(=O)O`, the Potency was “inactive”. In the case of `CCOC(=O)[C@H](CCc1ccccc1)N[C@@H](C)C(=O)N1C(=O)N(C)C[C@H]1C(=O)O`, the Potency is reported as “inactive”. For `CCN1CCc2nc(N)oc2CC1`, the Potency was “inactive”. With `C=C(C)C1CCC(C)(O)CC1` (stereo not given) the Potency was “inactive”. With `CC(N)C(=O)OC(C)(C)Cc1ccc(Cl)cc1` (stereo not given) the Potency was “inactive”. With `C=CC(OCC)OCC` the Potency was 34 µM (active). For `Oc1ccccc1-c1nnco1`, the Potency was “inactive”. For `CCOC(=O)c1ccc(OC(=O)CCCCCN=C(N)N)cc1`, the Potency was “inactive”. With `CCCCCCCCCCl` the Potency was “inactive”. In the case of `CC(C)(C)c1n[nH]c(=S)n(N)c1=O`, the Potency is reported as “inactive”. In the case of `O=C1c2ccccc2C(=O)c2cc(S(=O)(=O)O)ccc21`, the Potency is reported as “inactive”. For `CC(=O)c1sc(C)nc1C`, the Potency was “inactive”. With `CCCCCCN` the Potency was “inactive”. With `CCCCNC1CC(C)(C)NC(C)(C)C1` the Potency was “inactive”. With `COc1cc2c(cc1OC)C(=O)CC2` the Potency was “inactive”.
